# Several values for one entry are separate records, joined by “and”; a condition that tells them apart may be missing. Identical values can stand only once. Records with an inconclusive call do not appear. Where a call stands in place of a potency, no number is given. Activity calls are given as the source filed them. Unless noted, the call rests on the fitted dose curve; in most records, active means well fitted curve in the direction sought with a large enough effect; inconclusive means small, poorly fitted or top-dose-only effect, or another doubt; inactive means no such curve, though single readings can be large; an effect the other way counts as inactive or inconclusive.
# Columns and labels:
# [1] = target: Ubiquitin carboxyl-terminal hydrolase 1 (Homo sapiens) (UniProt O94782); assay: Inhibitors of USP1/UAF1: Pilot qHTS (AID 504865); further: nearly all actives have a fitted effect of over 35% in size; further: potency means the concentration at half of the fitted maximal effect
# Sequence of Ubiquitin carboxyl-terminal hydrolase 1 (Homo sapiens) (O94782 whole entry, looked up): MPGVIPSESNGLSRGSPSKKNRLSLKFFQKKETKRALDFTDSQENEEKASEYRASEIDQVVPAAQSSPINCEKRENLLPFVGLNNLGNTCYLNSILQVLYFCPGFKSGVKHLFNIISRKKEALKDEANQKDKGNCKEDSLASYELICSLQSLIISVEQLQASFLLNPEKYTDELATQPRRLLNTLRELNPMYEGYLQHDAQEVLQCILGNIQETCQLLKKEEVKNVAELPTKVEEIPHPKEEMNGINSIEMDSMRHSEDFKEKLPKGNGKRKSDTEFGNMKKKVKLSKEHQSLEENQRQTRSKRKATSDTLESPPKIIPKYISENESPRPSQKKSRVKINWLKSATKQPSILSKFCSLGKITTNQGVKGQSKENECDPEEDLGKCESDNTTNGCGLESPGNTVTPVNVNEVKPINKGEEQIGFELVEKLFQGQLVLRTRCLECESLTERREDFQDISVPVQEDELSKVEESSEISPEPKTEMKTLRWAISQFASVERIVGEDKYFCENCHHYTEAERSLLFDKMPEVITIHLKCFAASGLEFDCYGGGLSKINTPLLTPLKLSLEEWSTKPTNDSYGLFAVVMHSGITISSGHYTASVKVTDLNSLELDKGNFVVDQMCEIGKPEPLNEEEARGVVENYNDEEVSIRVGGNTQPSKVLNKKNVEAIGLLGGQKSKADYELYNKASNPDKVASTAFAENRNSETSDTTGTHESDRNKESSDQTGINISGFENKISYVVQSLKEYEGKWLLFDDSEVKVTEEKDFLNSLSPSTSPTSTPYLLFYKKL
# How it was run: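 Kinetic fluorescence assay: 1nM USP1/UAF1, 15 min compound preincubation, then 150nM Ub-Rho; 480/540 nm.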
# [2] = target: Estrogen receptor (Homo sapiens) (UniProt P03372); assay: qHTS assay for small molecule antagonists of estrogen receptor alpha signaling (AID 588513; active means well fitted curve in the direction sought with a large enough effect in the signal ratio, with a control signal flat, not every such curve was filed as active; the % refers to the signal ratio; further: potency means the concentration at half of the fitted maximal effect)
# Sequence of Estrogen receptor (Homo sapiens) (P03372 whole entry, looked up): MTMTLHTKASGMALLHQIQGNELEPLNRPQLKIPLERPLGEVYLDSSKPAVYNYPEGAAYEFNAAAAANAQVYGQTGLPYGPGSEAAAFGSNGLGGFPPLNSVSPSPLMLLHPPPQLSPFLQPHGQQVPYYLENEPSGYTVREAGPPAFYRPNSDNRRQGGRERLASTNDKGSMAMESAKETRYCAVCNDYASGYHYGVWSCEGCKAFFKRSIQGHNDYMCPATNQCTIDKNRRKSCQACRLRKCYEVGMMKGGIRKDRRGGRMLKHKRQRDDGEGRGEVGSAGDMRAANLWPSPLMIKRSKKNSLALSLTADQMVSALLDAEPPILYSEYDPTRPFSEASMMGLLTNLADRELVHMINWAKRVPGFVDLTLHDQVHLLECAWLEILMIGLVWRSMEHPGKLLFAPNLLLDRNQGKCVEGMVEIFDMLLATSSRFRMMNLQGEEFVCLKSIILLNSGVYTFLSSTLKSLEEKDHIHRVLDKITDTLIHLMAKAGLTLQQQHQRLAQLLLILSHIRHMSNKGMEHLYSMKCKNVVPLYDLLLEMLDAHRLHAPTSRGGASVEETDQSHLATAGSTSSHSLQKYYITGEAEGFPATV
# How it was run: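 Cells were plated at 5000/well and incubated 4 h at 37 C. Compounds were added as 1:2 dilution series, duplicates. 17-beta-estradiol (0.5nM final) was added for 18 h before CCF4 detection.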
# [3] = target: Estrogen receptor (Homo sapiens) (UniProt P03372); assay: qHTS assay for small molecule agonists of estrogen receptor alpha signaling (AID 588514; calls by dose curve; further: nearly all actives have a fitted effect of over 70% in size; further: potency means the concentration at half of the fitted maximal effect)
# How it was run: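 ER-alpha-UAS-bla GripTite HEK 293 cells in medium with 2% charcoal/dextran-treated FBS were treated with compound titrations at 37 C for 18 hrs; beta-lactamase reporter read by CCF4 fluorescence after 2 hrs at RT.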
# [4] = target: Glucocorticoid receptor (Homo sapiens) (UniProt P04150); assay: qHTS assay for small molecule antagonists of glucocorticoid receptor signaling (AID 588533; active means well fitted inhibition curve with a large enough effect in the signal ratio, with a control signal flat, not every such curve was filed as active; the % refers to the signal ratio;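 further: cells stimulated with 2 nM dexamethasone as agonist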; further: potency means the concentration at half of the fitted maximal effect)
# Sequence of Glucocorticoid receptor (Homo sapiens) (P04150 whole entry, looked up): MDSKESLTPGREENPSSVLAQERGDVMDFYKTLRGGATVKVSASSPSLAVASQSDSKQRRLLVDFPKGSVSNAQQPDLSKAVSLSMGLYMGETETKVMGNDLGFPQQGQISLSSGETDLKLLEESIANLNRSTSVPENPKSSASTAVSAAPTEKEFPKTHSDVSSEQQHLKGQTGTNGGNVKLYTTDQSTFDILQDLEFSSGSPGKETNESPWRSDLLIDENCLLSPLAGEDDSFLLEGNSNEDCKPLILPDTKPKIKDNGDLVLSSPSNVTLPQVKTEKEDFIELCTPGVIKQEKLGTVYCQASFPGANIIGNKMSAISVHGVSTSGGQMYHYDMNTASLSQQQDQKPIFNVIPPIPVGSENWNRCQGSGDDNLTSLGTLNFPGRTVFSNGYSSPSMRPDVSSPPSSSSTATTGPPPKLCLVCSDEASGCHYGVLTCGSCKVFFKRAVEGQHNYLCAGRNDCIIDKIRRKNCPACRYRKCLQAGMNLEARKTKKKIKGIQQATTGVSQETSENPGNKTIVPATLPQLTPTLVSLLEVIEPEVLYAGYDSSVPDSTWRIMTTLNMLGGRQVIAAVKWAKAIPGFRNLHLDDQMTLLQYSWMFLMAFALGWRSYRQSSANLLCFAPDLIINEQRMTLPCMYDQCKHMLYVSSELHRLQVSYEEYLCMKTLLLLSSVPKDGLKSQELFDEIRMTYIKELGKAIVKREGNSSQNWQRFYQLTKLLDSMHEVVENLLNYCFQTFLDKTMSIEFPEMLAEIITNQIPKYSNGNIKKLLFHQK
# How it was run: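 Antagonist-mode qHTS: compound titrations added to GRE-bla HeLa cells, then dexamethasone 2 nM final; 18 h, 37 C. CCF4 FRET fluorescence normalized to dexamethasone and DMSO; IC50 from Hill fit.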
# [5] = qHTS assay for small molecule antagonists of peroxisome proliferator-activated receptor delta signaling (AID 588535; active means well fitted inhibition curve with a large enough effect in the signal ratio, with a control signal flat, not every such curve was filed as active; the % refers to the signal ratio;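 on max response: cells co-treated with a PPAR-delta agonist as stimulator during compound exposure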); details: HEK293T PPARd-UAS-bla, beta-lactamase FRET ratio, 18 h; 460 nm channel
# How it was run: (§1)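 Cell-based beta-lactamase assay in antagonist mode: 4000 HEK293T PPAR-delta-UAS-bla cells per well, 5 hr preincubation then 18 hr compound incubation at 37 C. IC50 obtained by Hill equation fitting.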
# [6] = target: Peroxisome proliferator-activated receptor delta (Homo sapiens) (UniProt Q03181); assay: as above
# Sequence of Peroxisome proliferator-activated receptor delta (Homo sapiens) (Q03181 whole entry, looked up): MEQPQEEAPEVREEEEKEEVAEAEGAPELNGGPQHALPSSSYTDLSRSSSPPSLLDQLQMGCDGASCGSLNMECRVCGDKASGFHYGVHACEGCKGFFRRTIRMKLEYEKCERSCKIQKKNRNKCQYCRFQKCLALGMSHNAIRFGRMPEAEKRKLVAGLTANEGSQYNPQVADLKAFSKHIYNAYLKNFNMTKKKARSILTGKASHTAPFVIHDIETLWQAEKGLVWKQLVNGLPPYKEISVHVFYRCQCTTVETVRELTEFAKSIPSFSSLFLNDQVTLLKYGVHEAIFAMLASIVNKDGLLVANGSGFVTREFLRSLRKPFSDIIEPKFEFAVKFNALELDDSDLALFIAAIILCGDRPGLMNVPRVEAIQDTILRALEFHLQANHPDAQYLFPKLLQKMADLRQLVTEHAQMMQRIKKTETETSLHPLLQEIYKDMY
# How it was run: as §1
# [7] = target: Androgen receptor (Homo sapiens) (UniProt P10275); assay: qHTS assay for small molecule antagonists of androgen receptor signaling (AID 588516; active means well fitted curve in the direction sought with a large enough effect in the signal ratio, with a control signal flat, not every such curve was filed as active; the % refers to the signal ratio)
# Sequence of Androgen receptor (Homo sapiens) (P10275 whole entry, looked up): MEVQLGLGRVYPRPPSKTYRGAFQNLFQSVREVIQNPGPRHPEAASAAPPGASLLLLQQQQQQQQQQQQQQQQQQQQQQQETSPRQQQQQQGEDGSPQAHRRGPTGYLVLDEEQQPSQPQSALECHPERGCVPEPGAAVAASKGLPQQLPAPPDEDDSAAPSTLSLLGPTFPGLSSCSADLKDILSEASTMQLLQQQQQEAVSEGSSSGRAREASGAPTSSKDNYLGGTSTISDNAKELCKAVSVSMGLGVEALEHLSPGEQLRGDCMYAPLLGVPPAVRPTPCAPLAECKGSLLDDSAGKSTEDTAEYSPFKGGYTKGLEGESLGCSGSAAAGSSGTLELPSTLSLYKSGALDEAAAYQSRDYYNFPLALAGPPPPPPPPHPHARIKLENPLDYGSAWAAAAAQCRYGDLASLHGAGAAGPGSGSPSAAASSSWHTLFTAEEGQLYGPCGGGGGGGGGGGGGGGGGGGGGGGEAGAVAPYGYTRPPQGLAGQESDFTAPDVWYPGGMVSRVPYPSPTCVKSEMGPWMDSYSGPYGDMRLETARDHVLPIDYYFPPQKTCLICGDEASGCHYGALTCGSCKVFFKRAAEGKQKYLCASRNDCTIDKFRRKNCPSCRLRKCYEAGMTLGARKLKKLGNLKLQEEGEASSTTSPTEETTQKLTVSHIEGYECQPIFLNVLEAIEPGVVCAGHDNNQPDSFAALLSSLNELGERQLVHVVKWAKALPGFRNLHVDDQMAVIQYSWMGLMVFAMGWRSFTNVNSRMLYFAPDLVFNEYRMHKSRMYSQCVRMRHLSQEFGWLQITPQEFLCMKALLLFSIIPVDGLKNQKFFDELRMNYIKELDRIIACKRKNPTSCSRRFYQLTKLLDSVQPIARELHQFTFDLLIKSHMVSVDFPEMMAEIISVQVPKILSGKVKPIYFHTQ
# How it was run: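 Antagonist-mode qHTS: inhibition of R1881 (10 nM)-driven beta-lactamase expression in GripTite HEK 293 cells is measured after 16 h; values are Hill-derived IC50s normalized between R1881 and DMSO wells.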
# [8] = target: DNA dC->dU-editing enzyme APOBEC-3G (Homo sapiens) (UniProt Q9HC16); assay: qHTS for inhibitors of Vif-A3G interactions: Validation (AID 588379)
# Sequence of DNA dC->dU-editing enzyme APOBEC-3G (Homo sapiens) (Q9HC16 whole entry, looked up): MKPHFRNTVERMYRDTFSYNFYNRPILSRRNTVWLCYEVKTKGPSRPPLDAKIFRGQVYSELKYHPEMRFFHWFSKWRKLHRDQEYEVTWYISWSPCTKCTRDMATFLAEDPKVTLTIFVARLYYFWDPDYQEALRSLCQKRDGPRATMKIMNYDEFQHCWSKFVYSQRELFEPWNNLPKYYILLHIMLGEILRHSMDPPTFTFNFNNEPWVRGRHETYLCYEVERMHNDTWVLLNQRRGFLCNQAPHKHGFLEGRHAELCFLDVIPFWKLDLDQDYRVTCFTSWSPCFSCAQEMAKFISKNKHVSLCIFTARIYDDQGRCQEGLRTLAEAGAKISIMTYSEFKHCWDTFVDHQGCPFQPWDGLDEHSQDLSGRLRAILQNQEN
# How it was run: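 HeLa cells stably expressing Vif and A3G-eYFP, 700 cells/well, incubated overnight at 37 deg C, then exposed to compound overnight at 37 deg C. Inhibition of Vif-mediated degradation read as increased yellow fluorescence (Ex 488/Em 500-530) by laser-scanning cytometry.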
# [9] = qHTS for Inhibitors of ATXN expression: Validation (AID 588378); further: series mostly up to about 57 µM; nearly all actives have a fitted effect of over 75% in size
# How it was run: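 Validation of ATXN2 expression inhibitors uses a cell-based luciferase fusion reporter in HEK293 cells, with 24 h compound exposure and paired viability (fluorescence) and reporter (luminescence) end-point reads.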
# [10] = target: Androgen receptor (Homo sapiens) (UniProt P10275); assay: qHTS assay for small molecule agonists of androgen receptor signaling (AID 588515; active means well fitted curve in the direction sought with a large enough effect in the signal ratio, with a control signal flat; the % refers to the signal ratio); details: AR-UAS-bla HEK293, beta-lactamase ratio, agonist 16 h; stronger effect = higher value
# How it was run: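 EC50 and efficacy came from Hill fits of titrations (up to 92 uM) normalized to 30 nM R1881 as 100% and DMSO as 0%. Compound exposure was 16 h at 37 C on AR-UAS-bla HEK293 cells, with a 405/460/530 nm CCF4 fluorescence read.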
compound,measurement,setting,value
Nc1ncnc2c1ncn2CCOCP(=O)(O)O,Potency,[1],inactive
CC/C(=C(/CC)c1ccc(OP(=O)(O)O)cc1)c1ccc(OP(=O)(O)O)cc1,Potency,[1],inactive
CC1=CCC2CC1C2(C)C (configuration not stated),Potency,[1],inactive
same,Potency,[2],inactive
same,Potency,[3],inactive
same,Potency,[4],inactive
same,max response,[5],-1.04%
same,outcome,[6],inactive
FC(F)(F)C(F)(F)C(F)(F)C(F)(F)C(F)(F)F,Potency,[1],inactive
OCCOCCOCCO,Potency,[1],inactive
same,Potency,[2],inactive
same,Potency,[3],inactive
same,outcome,[7],inactive
same,Potency,[4],inactive
Cc1cc(-c2ccc(N=Nc3ccc4c(S(=O)(=O)O)cc(S(=O)(=O)O)c(N)c4c3O)c(C)c2)ccc1N=Nc1ccc2c(S(=O)(=O)O)cc(S(=O)(=O)O)c(N)c2c1O,Potency,[1],11.2 µM (active) and 25.1 µM (active)
same,outcome,[8],inactive
CCOC(=O)C1=C(COCCN)NC(C)=C(C(=O)OC)C1c1ccccc1Cl (configuration not stated),Potency,[1],inactive
C[C@@](Cc1ccc(O)c(O)c1)(NN)C(=O)O,Potency,[1],inactive
same,outcome,[8],inactive
COc1ccc(C[C@H](C)NC[C@@H](O)c2ccc(O)c(NC=O)c2)cc1,Potency,[1],inactive
same,outcome,[8],inactive
NC(=O)[C@H]1O[C@@H](O)[C@H](O)[C@@H](O)[C@@H]1O,Potency,[1],inactive
COc1cc(S(C)=O)ccc1-c1nc2ncccc2[nH]1 (configuration not stated),Potency,[1],inactive
O=C(O)CCC(=O)c1ccc(-c2ccccc2)cc1,Potency,[1],inactive
NCCO/C=C/[C@H](N)C(=O)O,Potency,[1],inactive
same,Potency,[2],inactive
same,Potency,[3],inactive
same,Potency,[4],inactive
same,max response,[5],-3.12%
same,outcome,[6],inactive
CC(=O)c1ccc2c(c1)N(CCCN1CCN(CCO)CC1)c1ccccc1S2,Potency,[1],inactive
O=C1CCC(=O)N1CO,Potency,[1],inactive
O=S(=O)(O)CCCS(=O)(=O)O,Potency,[1],inactive
CCCCCCCCCC(=O)NO,Potency,[1],inactive
NC(N)=O,Potency,[1],inactive
same,Potency,[2],inactive
same,Potency,[3],inactive
CC[C@H]1OC(=O)[C@H](C)[C@@H](O[C@H]2C[C@@](C)(OC)[C@@H](O)[C@H](C)O2)[C@H](C)[C@@H](O[C@@H]2O[C@H](C)C[C@H](N(C)C)[C@H]2O)[C@](C)(O)C[C@@H](C)CN(C)[C@H](C)[C@@H](O)[C@]1(C)O,Potency,[1],inactive
same,Potency,[2],inactive
same,Potency,[3],inactive
CC(C)[C@H](N)C(=O)OCC(CO)OCn1cnc2c(=O)[nH]c(N)nc21 (some centres not stated),Potency,[1],inactive
Oc1ccc(/C=C/c2cc(O)cc(O)c2)cc1,Potency,[1],inactive
same,outcome,[9],inactive
same,outcome,[8],inactive
same,Potency,[2],31.6 µM [inhibitor] (active)
CCC(C(=O)NC(N)=O)c1ccccc1 (configuration not stated),Potency,[1],inactive
C[C@]12CCC(=O)C[C@@H]1CC[C@@H]1[C@@H]2CC[C@]2(C)C=CC[C@@H]12,Potency,[1],inactive
OC[C@H]1O[C@@H]2O[C@H]3[C@H](O)[C@@H](O)[C@@H](O[C@H]4[C@H](O)[C@@H](O)[C@@H](O[C@H]5[C@H](O)[C@@H](O)[C@@H](O[C@H]6[C@H](O)[C@@H](O)[C@@H](O[C@H]7[C@H](O)[C@@H](O)[C@@H](O[C@H]1[C@H](O)[C@H]2O)O[C@@H]7CO)O[C@@H]6CO)O[C@@H]5CO)O[C@@H]4CO)O[C@@H]3CO,Potency,[1],inactive
same,Potency,[2],inactive
same,Potency,[3],11.2 µM (active)
same,Potency,[4],inactive
O=C(O)Cc1nn(Cc2ccc(Br)cc2F)c(=O)c2ccccc12,Potency,[1],inactive
same,outcome,[8],inactive
C[C@H](CCCC(C)(C)O)[C@H]1CC[C@H]2[C@@H]3CC=C4C[C@@H](O)CC[C@]4(C)[C@H]3CC[C@]12C,Potency,[1],inactive
Cc1c(C)c2c(c(C)c1OC(=O)CCC(=O)O)CC[C@@](C)(CCC[C@H](C)CCC[C@H](C)CCCC(C)C)O2,Potency,[1],35.5 µM (active)
CN(C)C(=O)CCSC(SCCC(=O)O)c1cccc(/C=C/c2ccc3ccc(Cl)cc3n2)c1 (configuration not stated),Potency,[1],50.1 µM (active)
COc1ccc(-c2noc(CC(=O)O)c2-c2ccc(OC)cc2)cc1,Potency,[1],inactive
OCc1ccccc1,Potency,[1],inactive
same,Potency,[2],inactive
same,Potency,[3],inactive
same,activation,[10],-14.4% (inactive)
same,outcome,[7],inactive
same,Potency,[4],inactive
C[C@H]1O[C@@H](O[C@H]2[C@@H](O)C[C@H](O[C@H]3[C@@H](O)C[C@H](O[C@H]4CC[C@@]5(C)[C@H](CC[C@@H]6[C@@H]5C[C@@H](O)[C@]5(C)[C@@H](C7=CC(=O)OC7)CC[C@]65O)C4)O[C@@H]3C)O[C@@H]2C)C[C@H](O)[C@@H]1O,Potency,[1],inactive
same,outcome,[8],inactive
same,Potency,[4],1 µM (active) and 562 nM (active)
CCCCCCCCCCCCOCCCN,Potency,[1],inactive
C=C(C)C1CC=C(C)CC1 (configuration not stated),Potency,[1],inactive
same,Potency,[2],inactive
same,Potency,[3],inactive
same,Potency,[4],inactive
CCOc1ccc(NC(=S)Nc2ccc(OCC)cc2)cc1,Potency,[1],inactive
[O]=[Bi][O]C(=O)[O][Bi]=[O],Potency,[1],inactive
CC(C)(C)CC(C)(C)c1ccc(OCCO)cc1,Potency,[1],inactive
same,Potency,[2],inactive
same,Potency,[3],inactive
same,activation,[10],-21% (inactive)
N[C@H](CC(=O)O)C(=O)O,Potency,[1],inactive
same,outcome,[8],inactive
NC(=O)C1c2ccccc2CCc2ccccc21,Potency,[1],inactive
OCC1(CO)COC(C(Cl)(Cl)Cl)OC1,Potency,[1],inactive
C[C@H](CCC(=O)O)[C@H]1CC[C@H]2[C@@H]3CC[C@@H]4C[C@H](O)CC[C@]4(C)[C@H]3C[C@H](O)[C@]12C,Potency,[1],inactive
same,Potency,[2],inactive
same,Potency,[3],inactive
O=C1c2ccccc2C(=O)c2c1ccc(O)c2O,outcome,[8],inactive
CCCCCCCCCCCCCCCCCC(=O)OC[C@@H](O)[C@H]1OC[C@H](O)[C@H]1O,outcome,[7],inactive
CC(C)[C@@H]1CC[C@@H](C)C[C@H]1O,outcome,[7],inactive
